Measurements from PubChem BioAssay (NCI).
The panel holds about 79,000 compounds, 15% with a hit somewhere; the sample as a whole holds those more often. Cut-off read from the data, not from the text of the source: active = growth inhibition above about 70%; inactive = the rest.

Legend:
[1] = NCI Yeast Anticancer Drug Screen. Data for the rad50 strain (AID 155);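 note: 0% = growth of vehicle-only cultures of the same strain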; settings: S. cerevisiae rad50 strain growth inhibition; at 50.0 µM; stronger effect = higher value
Summary of the method: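 Compounds were tested on a yeast strain with an engineered DNA damage repair alteration; the reported value is growth inhibition normalised to vehicle treatment.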

[2] = NCI Yeast Anticancer Drug Screen. Data for the mec2-1 strain (AID 157); settings: S. cerevisiae mec2-1 strain, at 50.0 µM, stronger effect = higher value
Summary of the method: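 mec2-1 yeast strain, carrying an alteration in DNA damage repair or cell cycle control, was exposed to compounds; growth inhibition was measured relative to vehicle-treated controls.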

[3] = NCI Yeast Anticancer Drug Screen. Data for the sgs1 mgt1 strain (AID 161);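 note: 0% = growth of cultures given vehicle only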; settings: S. cerevisiae sgs1 mgt1 strain, at 50.0 µM, stronger effect = higher value
Summary of the method: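 This yeast growth screen uses a strain with defined DNA-repair lesions; compound-treated growth is compared with vehicle-treated growth.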

[4] = NCI Yeast Anticancer Drug Screen. Data for the cln2 rad14 strain (AID 165);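 note: 0% = growth equal to vehicle treated cultures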; settings: S. cerevisiae cln2 rad14 strain, at 50.0 µM, stronger effect = higher value
Summary of the method: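 Yeast carrying cln2 and rad14 alterations (cell cycle control and DNA damage repair) were exposed to compounds. Growth inhibition was measured against vehicle-treated controls.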

[5] = NCI Yeast Anticancer Drug Screen. Data for the bub3 strain (AID 167); settings: S. cerevisiae bub3 mutant strain, at 50.0 µM, stronger effect = higher value
Summary of the method: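 Growth of a checkpoint-deficient yeast mutant is measured after compound exposure. Values represent inhibition relative to vehicle.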

[6] = NCI Yeast Anticancer Drug Screen. Data for the mlh1 rad18 strain (AID 175); settings: S. cerevisiae mlh1 rad18 strain growth inhibition; at 50.0 µM; stronger effect = higher value
Summary of the method: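 Growth inhibition of the yeast strain was measured after compound exposure and expressed relative to vehicle-treated controls. The strain carries defined defects in DNA damage repair.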

Measured: growth inhibition

N#Cc1c(/C=C/c2ccccc2)c2c([nH]c1=S)CCCCC2
inactive: [1] 0.35% | [2] -17.5% | [3] 16.1% | [4] 26.8% | [5] 16.9% | [6] 19.1%

CN(C)/C=N/NC(=O)C(O)(c1ccccc1)c1ccccc1
inactive: [1] -7.45% | [2] 9.8% | [3] -7.85% | [4] -0.25% | [5] 1.55% | [6] 7.15%

O=C(O)C(C1=CCCCC1)C1(O)CCCCC1 (centres undefined)
inactive: [1] -9.15% | [2] -5.45% | [3] 17.6% | [4] -5.85% | [5] -0.65% | [6] 12.7%

COc1cc(C)c(C(=O)/C=C/c2cc(OC)c(O)c(OC)c2)cc1O
inactive: [1] 55.7% | [2] 36.9% | [3] 39.6% | [4] 35.6% | [5] 46.2% | [6] 46.7%

O=C1c2cc(Cl)ccc2-c2c(Cl)cccc21
inactive: [1] 22.9% | [2] -4.95% | [3] -10.9% | [4] 2.05% | [5] 4.05% | [6] -14.9%

N#Cc1cc2ccccc2c2ccccc12
inactive: [1] 8.6% | [2] -4.15% | [3] 5.85% | [4] 12.3% | [5] -11.2% | [6] 18.4%

N/C=N/OC(=O)c1ccccc1
inactive: [1] 11.5% | [2] 14.4% | [3] 11.8% | [4] 4.7% | [5] 0.5% | [6] 8.25%

CC1CNC(=S)SSC(=S)N1 (centres undefined)
inactive: [1] 35.8% | [2] 26.5% | [3] 20.9% | [4] 32.7% | [5] 14.1% | [6] 27.7%

CCC(C)C(NS(=O)(=O)Cc1ccccc1)C(=O)O (centres undefined)
inactive: [1] -3.85% | [2] 16.4% | [3] 3.05% | [4] 10.9% | [5] -10.3% | [6] 6.8%

CCn1c2ccc(C=O)cc2c2cc([N+](=O)[O-])ccc21
inactive: [1] 6.25% | [2] -2.1% | [3] 7.2% | [4] -0.05% | [5] -4.7% | [6] 15.1%

CN(Cc1cnc2nc(N)nc(N)c2n1)c1ccc(C(=O)NC(CCC(=O)NC(CCC(=O)NC(CCC(=O)NC(CCC(=O)O)C(=O)O)C(=O)O)C(=O)O)C(=O)O)cc1 (centres undefined)
inactive: [1] 42.8% | [2] -19.8% | [3] -35.9% | [4] -26.1% | [5] -41.6% | [6] -12.5%

COc1ccc(Br)cc1/C=N/N=C/c1cc(Br)ccc1OC
inactive: [1] -0.2% | [2] -21.6% | [3] 1.5% | [4] 20.9% | [5] 21.5% | [6] 23.4%

CCCO[C@@H]1[C@@H](OC(C)=O)[C@@H](OC(C)=O)C(C)(C)/C=C/[C@H](C)C(=O)[C@@]2(OC(C)=O)C[C@@](C)(OC(C)=O)[C@H](OC(C)=O)[C@@H]2[C@H]2OC(=O)CC[C@@]12OC(=O)c1ccccc1
inactive: [1] -14.7% | [2] -24.2% | [3] -56.5% | [4] -16.1% | [5] -48.8% | [6] -29.1%

COc1ccc2nc(CC(C)C)c3c(c2c1)-c1ccccc1C3=O
inactive: [1] 1.35% | [2] -8.8% | [3] -10.2% | [4] -12.2% | [5] -0.35% | [6] -12.2%

Nc1cc(Cl)c(F)cc1Cl
inactive: [1] -13.3% | [2] 0.25% | [3] -3.6% | [4] -28.8% | [5] 1.15% | [6] -14.2%

CCCC(=O)Oc1cccc(C)c1
inactive: [1] 15.7% | [2] 4.75% | [3] 0.1% | [4] 14.6% | [5] 0.1% | [6] -17.8%

c1cnc2cccnc2c1
inactive: [1] -16.1% | [2] -30.4% | [3] -14.7% | [4] -6.15% | [5] -8.6% | [6] -9.9%

Cc1ccc(C(=O)Nc2ccc(CP(=O)(O)O)cc2)cc1NC(=O)c1cccc(N)c1
inactive: [1] -27.2% | [2] -14.7% | [3] -20.4% | [4] 0.9% | [5] -9% | [6] 4.15%

CCCc1c(-c2ccccc2)nc(N)nc1-c1nc(N)nc(-c2ccccc2)c1CCC
inactive: [1] -1.75% | [2] -10.7% | [3] -12.4% | [4] 9.4% | [5] -2.25% | [6] -1.4%
